Assay outcomes deposited in PubChem by National Center for Advancing Translational Sciences (NCATS).
Compounds with a hit are over-represented: about 2.2% of the library has one in this group of screens.
Abeta rescue = restores growth of yeast expressing A-beta42 peptide | yeast expressing A-beta42, growth rescue, OD600, 48 h; response scale: 0% DMSO, 100% iron-clioquinol control | Potency, µM (doses to about 46.1 µM), most hits filed as activators | actives 0.063% (n = 410,000); further: nearly all actives have a fitted effect of over 55% in size
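Yeast growth medium received pinned compounds, then yeast cells expressing toxic A-beta were added; plates incubated at 30 C for 48 hr. Growth read as absorbance at 600 nm, normalized to DMSO and equimolar FeCl3 plus clioquinol controls.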
TDP43 rescue = TDP-43 toxicity inhibition in yeast; TDP-43 expressing yeast growth rescue, BacTiter-Glo, 24 h; Potency, µM (doses to about 46.1 µM), without a hit: at the highest dose growth rescue (activation), usual class: activators; actives 1.8% (n = 410,000); further: % of control where 0% means no effect; nearly all actives have a fitted effect of over 50% in size
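Yeast cells expressing TDP-43 under galactose induction are exposed to compounds for 24 hr at 30 deg C. BacTiter-Glo luminescence measures growth, so protective compounds score as activators.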
Mito fusion yeast = inhibitors of mitochondrial division or activators of mitochondrial fusion. S. cerevisiae fusion-defective mutant growth rescue, CellTiterGlo 48 h. Potency, µM (titrated, usually from 46.1 µM), for the others: top-dose growth rescue (activation), most hits filed as activators. actives 0.23% (n = 320,000); further: % of control where 0% means no effect; nearly all actives have a fitted effect of over 45% in size
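Temperature-sensitive fusion-defective S. cerevisiae (e.g. fzo1-1, mgm1-5) were grown with compound in YPEG medium (3% ethanol, 3% glycerol) for 48 hours at 37C. Growth rescue was measured as viability by CellTiterGlo luminescence after 10 minutes at ambient.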
FUS yeast rescue = suppressors of FUS proteinopathy in yeast; S. cerevisiae FUS-expressing, growth rescue, OD600, 24 h; actives 0.24% (n = 390,000); Potency, µM (top dose mostly 76.6 µM), hits mostly activators;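 further: plate controls were DMSO vehicle for no effect and reference control for full effect; nearly all actives have a fitted effect of over 55% in size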
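Compound concentration series was pinned onto galactose-induced FUS-expressing yeast seeded at OD 0.005. Plates sat 24hr at 30C; absorbance at 600 nm gave growth. DMSO served as background control.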
aSyn rescue = rescues yeast growth from alpha-synuclein toxicity. Potency, µM (doses to about 46.1 µM), for inactives: top-dose growth rescue (activation), hits mostly activators. actives 0.14% (n = 370,000). Yeast expressing alpha-synuclein, growth rescue, BacTiter-Glo, 24 h; further: % of control where 0% means no effect; nearly all actives have a fitted effect of over 65% in size
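Rescue of yeast growth: cells expressing toxic alpha-synuclein, induced in galactose at OD600 0.02, incubated with compound 24 h at 30 C. ATP luminescence quantified growth; inhibitors of toxicity appear as activators.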
Active calls of the source: *; i = inactive; ? = inconclusive; . = not tested or not shown. The call rests on the fitted dose curve; in most records, active means well fitted curve in the direction sought with a large enough effect; inconclusive means small, poorly fitted or top-dose-only effect, or another doubt; inactive means no such curve, though single readings can be large; an effect the other way counts as inactive or inconclusive. Potency means the concentration at half of the fitted maximal effect.

SMILES	Abeta rescue	TDP43 rescue	Mito fusion yeast	FUS yeast rescue	aSyn rescue
COc1cc2c(c3oc4cccc(O)c4c(=O)c13)[C@@H]1C=CO[C@@H]1O2	.	.	.	i	.
O=C1C(Cl)=C(N2CCCCCC2)C(=O)N1c1ccccc1	i	11.2µM*	29.6%	i	1.8%
O=C1CC(=O)N(c2ccccc2)C(=O)N1c1ccccc1	i	-22.5%	-2.3%	i	-1.4%
O=[N+]([O-])c1ccc(Cl)c([N+](=O)[O-])c1	i	11.2µM*	-18.5%	i	3.1%
COC(=O)C1CN(C#N)N(c2ccc(Cl)cc2)C12c1ccccc1-c1ccccc12 (centres undefined)	i	15.8µM*	7.0%	i	2.8%
C=Cc1cc(OC)c2c(c1)c(=O)oc1c2cc(OC)c2c(O)ccc(C3OC(C)C(O)C(C)(O)C3O)c21 (centres undefined)	i	14.1µM*	.	.	0.631µM*
O=[N+]([O-])c1ccc(O)c([N+](=O)[O-])c1	i	-92.2%	.	i	3.2%
CCOc1ccc(NS(=O)(=O)c2ccc(Cl)c(N=Nc3c(O)[nH]c(=S)[nH]c3=O)c2)cc1Br	i	3.7%	.	i	?
